Source: PubChem BioAssay (Tox21)
Where “and” joins values, the source holds several entries; their conditions need not be identical. Equal values may be shown once. Inconclusive results are not listed. Some compounds were tested as several samples or in several runs, with calls that do not always agree. Calls of active or inactive are those of the source. Calls follow the shape of the dose curve; as a rule, active = well fitted curve in the direction sought with a large enough effect in the repeat runs; inconclusive = weak or mixed curves; inactive = no such curve, though single readings can be large; an effect the other way counts as inactive or inconclusive.

Assays:
[1] = Human pregnane X receptor (PXR) small molecule agonists, qHTS cell viability counter screen (AID 1346977); also: nearly all actives have a fitted effect of over 50% in size; also: potency is read from the fitted curve at half-maximal effect
In short: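 HepG2 cells stably carrying the PXR-Luc reporter are cultured with 5% charcoal-stripped FBS and treated with compounds for 24hr. CellTiter-Fluor is added at 23hr and fluorescence is read after 1hr.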

[2] = Caspase-3/7 induction in HepG2 cells by small molecules, qHTS assay (AID 1346978); also: nearly all actives have a fitted effect of over 15% in size
In short: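 Wild-type HepG2 cells (2,000/well) were settled 5 h at 37 C, 5% CO2, then exposed to compounds in DMSO for 17 h. Caspase-3/7 activity was read by luminescence 30 min after adding Caspase-Glo 3/7 reagent at room temperature.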

[3] = Caspase-3/7 induction in CHO-K1 cells by small molecules, qHTS cell viability counter screen (AID 1346979); also: nearly all actives have a fitted effect of over 35% in size; also: potency is read from the fitted curve at half-maximal effect
In short: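 Seeding: 1,500 CHO-K1 cells/well. Rest: 5hr, 37C. Treatment: compounds in DMSO, 16hr. Read: CellTiter-Fluor, 1hr, fluorescence.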

[4] = Caspase-3/7 induction in CHO-K1 cells by small molecules, qHTS assay (AID 1346980); also: nearly all actives have a fitted effect of over 15% in size
In short: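 Wild-type cells were seeded at 1,500 per well and settled 5 hr at 37 C, 5% CO2, then exposed to DMSO-dissolved compounds for 17 hr. Caspase-Glo 3/7 reagent was added, and luminescence was read after 30min at room temperature.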

[5] = Caspase-3/7 induction in HepG2 cells by small molecules, qHTS cell viability counter screen (AID 1346981); also: nearly all actives have a fitted effect of over 30% in size; also: potency is read from the fitted curve at half-maximal effect; as to activity change, negative = cytotoxicity: series mostly up to about 92 µM
In short: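 Counter screen for cytotoxicity: HepG2 exposed 16 hr to compounds, then CellTiter-Fluor viability signal (fluorescence, 1 hr reagent incubation).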

[6] = target: Nuclear receptor subfamily 1 group I member 2 (Homo sapiens) (UniProt O75469); test: Human pregnane X receptor (PXR) small molecule agonists, qHTS assay (AID 1346982); also: nearly all actives have a fitted effect of over 35% in size; also: potency is read from the fitted curve at half-maximal effect
Chain of Nuclear receptor subfamily 1 group I member 2 (Homo sapiens) (O75469 whole entry, looked up): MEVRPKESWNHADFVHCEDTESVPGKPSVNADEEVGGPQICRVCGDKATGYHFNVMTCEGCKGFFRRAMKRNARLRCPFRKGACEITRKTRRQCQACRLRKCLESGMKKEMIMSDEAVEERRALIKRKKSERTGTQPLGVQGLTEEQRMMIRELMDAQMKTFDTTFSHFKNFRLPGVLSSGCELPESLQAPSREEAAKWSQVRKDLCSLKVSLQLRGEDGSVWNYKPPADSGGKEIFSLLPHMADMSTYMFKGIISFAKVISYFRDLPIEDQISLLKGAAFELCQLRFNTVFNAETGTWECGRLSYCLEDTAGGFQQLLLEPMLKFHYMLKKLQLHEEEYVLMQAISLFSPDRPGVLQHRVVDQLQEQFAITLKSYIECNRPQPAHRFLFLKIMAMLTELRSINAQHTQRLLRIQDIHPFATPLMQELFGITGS
In short: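 Luminescence (ONE-Glo, 30 min RT) after 24 hr compound exposure of PXR-Luc HepG2 cells; cells rested 5 hr post-plating in 5% charcoal-stripped FBS medium.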

[7] = target: Cytochrome P450 2D6 (Homo sapiens) (UniProt P10635); test: Cytochrome P450 Family 2 Subfamily D Member 6 (CYP2D6) small molecule antagonists: luciferase reporter qHTS assay (AID 1671196); also: nearly all actives have a fitted effect of over 50% in size; also: potency is read from the fitted curve at half-maximal effect; as to activity change, negative = inhibition: series mostly up to about 120 µM
Chain of Cytochrome P450 2D6 (Homo sapiens) (P10635 whole entry, looked up): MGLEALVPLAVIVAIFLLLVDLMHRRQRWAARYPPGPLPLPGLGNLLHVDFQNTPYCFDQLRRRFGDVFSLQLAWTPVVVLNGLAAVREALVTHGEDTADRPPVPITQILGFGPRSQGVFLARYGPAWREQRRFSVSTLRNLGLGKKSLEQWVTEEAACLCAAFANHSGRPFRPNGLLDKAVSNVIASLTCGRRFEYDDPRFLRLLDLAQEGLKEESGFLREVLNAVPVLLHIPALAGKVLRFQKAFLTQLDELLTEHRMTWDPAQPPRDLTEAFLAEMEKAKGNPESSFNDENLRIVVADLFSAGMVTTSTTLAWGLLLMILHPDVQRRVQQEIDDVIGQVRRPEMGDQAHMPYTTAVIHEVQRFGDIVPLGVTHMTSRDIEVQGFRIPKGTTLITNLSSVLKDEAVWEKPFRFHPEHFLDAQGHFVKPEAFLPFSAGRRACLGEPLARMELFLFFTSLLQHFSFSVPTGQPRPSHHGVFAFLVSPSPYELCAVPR
In short: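 Inhibition of CYP2D6 was gauged by loss of luminescence, since light produced tracks the luciferin generated from a proluciferin substrate. A 10 min room-temperature preincubation preceded 1 h NADPH-supported turnover.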

[8] = target: Cytochrome P450 2C19 (Homo sapiens) (UniProt P33261); test: Cytochrome P450 Family 2 Subfamily C Member 19 (CYP2C19) small molecule antagonists: luciferase reporter qHTS assay (AID 1671197); also: nearly all actives have a fitted effect of over 65% in size; also: potency is read from the fitted curve at half-maximal effect; as to activity change, negative = inhibition: series mostly up to about 120 µM
Chain of Cytochrome P450 2C19 (Homo sapiens) (P33261 whole entry, looked up): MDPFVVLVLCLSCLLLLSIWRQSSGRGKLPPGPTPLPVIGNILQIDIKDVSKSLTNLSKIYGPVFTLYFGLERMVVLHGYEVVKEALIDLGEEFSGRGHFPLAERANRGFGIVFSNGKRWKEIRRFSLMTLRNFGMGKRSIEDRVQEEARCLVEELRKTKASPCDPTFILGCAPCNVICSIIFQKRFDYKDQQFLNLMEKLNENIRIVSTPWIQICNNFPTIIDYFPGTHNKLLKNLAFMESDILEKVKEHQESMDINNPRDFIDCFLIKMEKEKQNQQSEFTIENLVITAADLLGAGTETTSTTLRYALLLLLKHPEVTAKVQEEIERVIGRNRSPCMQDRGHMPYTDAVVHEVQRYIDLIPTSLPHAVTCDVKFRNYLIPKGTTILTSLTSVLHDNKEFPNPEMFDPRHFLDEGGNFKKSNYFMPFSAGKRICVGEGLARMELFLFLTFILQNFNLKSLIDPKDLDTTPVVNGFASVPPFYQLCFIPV
In short: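 Enzyme-substrate mix with proluciferin substrate (P450-Glo CYP2C19 system) preincubated with compounds 10 min at room temperature; NADPH regeneration solution added, 37C for 1 h; detection reagent stops reaction, luminescence read after 20 min. Ketoconazole positive control.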

[9] = target: Voltage-gated inwardly rectifying potassium channel KCNH2 (Homo sapiens) (UniProt Q12809); test: Human Ether-a-go-go-Related Gene (hERG) channel small molecule antagonists: fluorescence cell-based qHTS assay (AID 1671200);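 also: hERG-expressing U2OS cells given a thallium stimulus after FluxOR II dye loading; series mostly up to about 77 µM; nearly all actives have a fitted effect of over 50% in size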
Chain of Voltage-gated inwardly rectifying potassium channel KCNH2 (Homo sapiens) (Q12809 whole entry, looked up): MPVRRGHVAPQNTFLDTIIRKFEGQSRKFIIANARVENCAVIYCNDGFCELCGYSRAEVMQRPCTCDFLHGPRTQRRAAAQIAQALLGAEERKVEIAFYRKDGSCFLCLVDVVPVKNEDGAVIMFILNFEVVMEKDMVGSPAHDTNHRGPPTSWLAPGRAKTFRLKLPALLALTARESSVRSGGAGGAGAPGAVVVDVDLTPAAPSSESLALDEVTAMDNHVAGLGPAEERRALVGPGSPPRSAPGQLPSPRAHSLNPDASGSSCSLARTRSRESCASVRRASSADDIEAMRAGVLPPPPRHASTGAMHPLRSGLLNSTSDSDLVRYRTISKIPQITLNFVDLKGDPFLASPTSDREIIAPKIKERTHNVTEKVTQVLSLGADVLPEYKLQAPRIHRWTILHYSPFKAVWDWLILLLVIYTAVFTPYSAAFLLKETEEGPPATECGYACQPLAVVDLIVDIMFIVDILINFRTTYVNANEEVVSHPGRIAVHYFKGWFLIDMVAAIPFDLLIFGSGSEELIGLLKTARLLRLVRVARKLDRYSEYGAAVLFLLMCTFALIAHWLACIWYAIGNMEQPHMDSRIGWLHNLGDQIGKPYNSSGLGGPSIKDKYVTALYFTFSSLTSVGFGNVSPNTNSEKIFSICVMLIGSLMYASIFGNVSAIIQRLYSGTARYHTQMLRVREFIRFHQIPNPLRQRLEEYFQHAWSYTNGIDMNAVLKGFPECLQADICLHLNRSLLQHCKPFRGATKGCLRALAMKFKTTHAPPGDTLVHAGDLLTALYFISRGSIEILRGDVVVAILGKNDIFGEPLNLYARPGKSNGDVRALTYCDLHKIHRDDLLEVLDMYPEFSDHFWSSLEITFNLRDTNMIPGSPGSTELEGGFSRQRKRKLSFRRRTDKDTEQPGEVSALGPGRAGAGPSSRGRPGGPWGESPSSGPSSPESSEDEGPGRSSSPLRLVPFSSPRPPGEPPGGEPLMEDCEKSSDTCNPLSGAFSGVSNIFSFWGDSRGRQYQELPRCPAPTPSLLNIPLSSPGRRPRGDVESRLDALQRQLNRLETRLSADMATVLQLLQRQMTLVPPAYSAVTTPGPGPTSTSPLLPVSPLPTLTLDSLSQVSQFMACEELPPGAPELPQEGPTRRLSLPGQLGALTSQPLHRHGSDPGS
In short: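 First, 1000 cells per well are seeded and cultured overnight at 37 C. Next, FluxOR II dye is loaded for 1 h at room temperature, protected from light. After 10 more minutes, stimulus is added and fluorescence is read.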

[10] = target: Cytochrome P450 3A4 (Homo sapiens) (UniProt P08684); test: Cytochrome P450 Family 3 Subfamily A Member 4 (CYP3A4) small molecule antagonists: luciferase reporter qHTS assay (AID 1671201); also: nearly all actives have a fitted effect of over 50% in size; also: potency is read from the fitted curve at half-maximal effect; as to activity change, negative = inhibition: series mostly up to about 120 µM
Chain of Cytochrome P450 3A4 (Homo sapiens) (P08684 whole entry, looked up): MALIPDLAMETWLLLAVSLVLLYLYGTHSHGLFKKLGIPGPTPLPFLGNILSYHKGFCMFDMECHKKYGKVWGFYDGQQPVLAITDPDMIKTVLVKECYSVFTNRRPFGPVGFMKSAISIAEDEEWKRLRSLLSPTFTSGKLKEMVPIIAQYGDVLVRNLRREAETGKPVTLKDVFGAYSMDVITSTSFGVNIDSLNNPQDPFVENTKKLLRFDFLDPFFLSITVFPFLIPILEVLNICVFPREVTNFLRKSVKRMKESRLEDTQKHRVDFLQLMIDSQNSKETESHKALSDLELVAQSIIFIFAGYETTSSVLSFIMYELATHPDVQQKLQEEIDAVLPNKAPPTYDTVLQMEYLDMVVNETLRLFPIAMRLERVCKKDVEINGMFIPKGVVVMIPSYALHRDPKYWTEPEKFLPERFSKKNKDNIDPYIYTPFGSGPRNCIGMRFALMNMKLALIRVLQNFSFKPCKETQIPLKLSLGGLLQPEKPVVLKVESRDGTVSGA
In short: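 Enzyme and proluciferin substrate are mixed with test chemicals for 10 min, then NADPH regeneration system drives turnover for 1 h at room temperature. A detection reagent halts the reaction; luminescence after 20 min gives relative activity.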

[11] = target: Cytochrome P450 1A2 (Homo sapiens) (UniProt P05177); test: Cytochrome P450 Family 1 Subfamily A Member 2 (CYP1A2) small molecule antagonists: luciferase reporter qHTS assay (AID 1671199); also: nearly all actives have a fitted effect of over 50% in size; also: potency is read from the fitted curve at half-maximal effect; as to activity change, negative = inhibition: series mostly up to about 120 µM
Chain of Cytochrome P450 1A2 (Homo sapiens) (P05177 whole entry, looked up): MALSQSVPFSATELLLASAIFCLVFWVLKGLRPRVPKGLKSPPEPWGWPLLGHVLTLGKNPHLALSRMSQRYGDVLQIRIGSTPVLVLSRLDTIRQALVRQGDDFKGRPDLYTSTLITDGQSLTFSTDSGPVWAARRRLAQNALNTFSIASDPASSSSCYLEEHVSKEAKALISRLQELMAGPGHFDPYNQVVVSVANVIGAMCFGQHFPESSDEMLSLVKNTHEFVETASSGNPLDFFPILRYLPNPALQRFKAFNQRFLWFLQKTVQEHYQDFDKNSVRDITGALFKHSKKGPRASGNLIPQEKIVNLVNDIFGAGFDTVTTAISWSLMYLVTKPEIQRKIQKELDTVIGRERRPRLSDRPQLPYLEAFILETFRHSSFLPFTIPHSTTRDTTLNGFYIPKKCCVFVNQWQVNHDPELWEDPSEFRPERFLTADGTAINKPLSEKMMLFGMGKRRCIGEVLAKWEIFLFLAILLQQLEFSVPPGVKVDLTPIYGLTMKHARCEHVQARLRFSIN
In short: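 Signal from luciferin formed by CYP1A2 from a proluciferin substrate is read as luminescence, expressed in relative luminescence units. Compounds sit with enzyme 10 min, NADPH-driven reaction runs 1 h, all at room temperature.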

[12] = target: Cytochrome P450 2C9 (Homo sapiens) (UniProt P11712); test: Cytochrome P450 Family 2 Subfamily C Member 9 (CYP2C9) small molecule antagonists: luciferase reporter qHTS assay (AID 1671198); also: nearly all actives have a fitted effect of over 50% in size; also: potency is read from the fitted curve at half-maximal effect; as to activity change, negative = inhibition: series mostly up to about 120 µM
Chain of Cytochrome P450 2C9 (Homo sapiens) (P11712 whole entry, looked up): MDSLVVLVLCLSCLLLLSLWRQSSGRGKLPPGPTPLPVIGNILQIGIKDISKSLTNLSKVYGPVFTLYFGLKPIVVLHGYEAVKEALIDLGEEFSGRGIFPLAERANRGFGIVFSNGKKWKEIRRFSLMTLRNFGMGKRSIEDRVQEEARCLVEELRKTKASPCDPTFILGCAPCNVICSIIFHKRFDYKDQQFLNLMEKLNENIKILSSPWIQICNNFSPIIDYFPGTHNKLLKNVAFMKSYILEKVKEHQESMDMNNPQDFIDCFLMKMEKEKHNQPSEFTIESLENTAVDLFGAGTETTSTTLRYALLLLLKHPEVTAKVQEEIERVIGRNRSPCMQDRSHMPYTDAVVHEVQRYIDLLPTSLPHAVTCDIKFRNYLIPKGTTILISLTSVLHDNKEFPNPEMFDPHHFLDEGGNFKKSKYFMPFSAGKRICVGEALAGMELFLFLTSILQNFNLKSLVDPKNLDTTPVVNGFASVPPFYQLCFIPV
In short: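 CYP2C9 activity was measured with a P450-Glo proluciferin substrate. Enzyme–substrate mix was held with compound for 10 min at room temperature, then NADPH regeneration solution was added for 1 h at 37C. Luciferin product was read as luminescence.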

[13] = target: Nuclear receptor subfamily 1 group I member 2 (Rattus norvegicus) (UniProt Q9R1A7); test: Rat pregnane X receptor (rPXR) activation by small molecules, qHTS assay (AID 1346983); settings: rPXR luciferase reporter cells, One-Glo luminescence, 24 h; stronger effect = higher value; also: nearly all actives have a fitted effect of over 20% in size
Chain of Nuclear receptor subfamily 1 group I member 2 (Rattus norvegicus) (Q9R1A7 whole entry, looked up): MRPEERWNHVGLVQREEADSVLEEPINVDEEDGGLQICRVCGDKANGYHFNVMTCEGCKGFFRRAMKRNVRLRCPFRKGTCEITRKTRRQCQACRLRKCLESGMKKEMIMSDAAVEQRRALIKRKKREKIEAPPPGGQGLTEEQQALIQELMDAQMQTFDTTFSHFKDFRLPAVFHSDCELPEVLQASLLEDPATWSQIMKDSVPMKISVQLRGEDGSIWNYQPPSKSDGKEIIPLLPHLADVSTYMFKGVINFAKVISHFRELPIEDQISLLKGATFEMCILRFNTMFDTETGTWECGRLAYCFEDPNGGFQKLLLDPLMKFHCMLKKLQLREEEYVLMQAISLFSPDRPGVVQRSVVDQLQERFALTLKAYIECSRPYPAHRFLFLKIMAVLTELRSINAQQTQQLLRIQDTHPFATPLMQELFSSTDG
In short: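 Cell-based rPXR luciferase reporter assay, 2,000 cells per well, rested 5hr at 37 C before compound addition in DMSO, then 24 hr at 37 C. One-Glo reagent was added and luminescence read after 30 min at room temperature.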

[14] = target: Nuclear receptor subfamily 1 group I member 2 (Homo sapiens) (UniProt O75469); test: CYP3A4 induction through human pregnane X receptor (PXR) by small molecules, qHTS assay (AID 1346984); also: nearly all actives have a fitted effect of over 40% in size
In short: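 DPX-2 reporter cells; 24h cpd, 37C; Luciferin-IPA 3uM final x3h; One-Glo 30 min RT; lumi read.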
% is scaled to controls: 0 for no effect and ±100 for the full control effect.

c1ccsc1
inactive: Potency [1] | Potency [2] | Potency [3] | Potency [4] | Potency [5] | Potency [6] | Potency [7] | Potency [8] | Potency [9] | Potency [10]

O=C(O)O
active: Potency [8] 3.86 µM
inactive: activity change, negative = cytotoxicity [1] 1.04% [at 8.39 µM] | caspase activation [2] 0.0124% [at 8.39 µM] | activity change, negative = cytotoxicity [3] 0.8% [at 8.39 µM] | caspase-3/7 activation [4] 0.298% [at 8.39 µM] | activity change, negative = cytotoxicity [5] -0.291% [at 8.39 µM] | activation [6] 4.39% [at 8.39 µM] | activity change, negative = inhibition [7] -1.63% [at 10.5 µM] | activity change, negative = inhibition [9] 0.334% [at 6.97 µM] | activity change, negative = inhibition [10] 0.224% [at 10.5 µM]

COc1cc(/C=C/c2ccccc2)oc(=O)c1
active: Potency [6] 7.96 µM | Potency [8] 10.4 µM | Potency [11] 2.93 µM | Potency [10] 26.1 µM
inactive: Potency [1] | Potency [2] | Potency [3] | Potency [4] | Potency [5] | Potency [7] | Potency [9]

CC(C)CCCCCOC(=O)CCS
active: Potency [11] 39.9 µM
inactive: Potency [1] | Potency [2] | Potency [3] | Potency [4] | Potency [5] | Potency [6] | Potency [7] | Potency [9] | Potency [10]

CCOC(=O)Cn1cccc1-c1nc(-c2ccc(OC)cc2)c(-c2ccc(OC)cc2)s1
inactive: Potency [1] | Potency [2] | Potency [3] | Potency [4] | Potency [11] | Potency [9]
active: Potency [8] 3.89 µM | Potency [12] 3.89 µM

Cc1c(C)c([N+](=O)[O-])c(C(C)(C)C)c([N+](=O)[O-])c1C
inactive: Potency [1] | Potency [2] | Potency [3] | Potency [4] | Potency [5] | Potency [7] | Potency [10]
active: Potency [8] 28.3 µM | Potency [12] 35.6 µM | Potency [11] 20 µM

COc1ccc(-c2coc3cc(O)ccc3c2=O)cc1
active: Potency [6] 1.37 µM | Potency [12] 0.252 µM
inactive: Potency [1] | Potency [2] | Potency [3] | Potency [4] | Potency [5] | Potency [9] | Potency [10]

OC1CCCc2ccccc21 (centres undefined)
inactive: Potency [1] | Potency [2] | Potency [3] | Potency [4] | Potency [5] | Potency [6] | Potency [8] | Potency [12] | Potency [9] | Potency [10]

CCCCCCCC
inactive: Potency [1] | Potency [2] | Potency [3] | Potency [4] | Potency [5] | Potency [6] | Potency [8] | Potency [12] | Potency [9] | Potency [10]

CC(C)(C)NSc1nc2ccccc2s1
inactive: Potency [1] | Potency [2] | Potency [3] | Potency [4] | Potency [5] | Potency [9]
active: Potency [6] 49.4 µM | Potency [8] 32.2 µM | Potency [11] 32.2 µM

O=c1[nH]c(=O)n([C@H]2C[C@H](O)[C@@H](CO)O2)cc1F
inactive: Potency [1] | Potency [2] | Potency [3] | Potency [4] | Potency [5] | max activation [13] -2.43% | Potency [14] | Potency [7] | Potency [8] | Potency [12] | Potency [11] | Potency [9] | Potency [10]

O=C1CCc2ccc(OCCCCN3CCN(c4cccc(Cl)c4Cl)CC3)cc2N1
inactive: Potency [2] | Potency [4] | max activation [13] -4.05%
active: Potency [1] 16.8 µM | Potency [3] 21.1 µM | Potency [5] 23.7 µM

CC(=O)[C@H]1CC[C@H]2[C@@H]3CCC4=CC(=O)CC[C@]4(C)[C@H]3CC[C@]12C
inactive: Potency [1] | Potency [2] | Potency [4] | Potency [5] | Potency [10]
active: Potency [3] 54.2 µM and 48.6 µM | Potency [8] 3.54 µM and 3.99 µM | Potency [12] 22.3 µM and 25.2 µM | Potency [11] 31.7 µM

FC(F)(F)c1cccc(Cl)c1
inactive: Potency [1] | Potency [2] | Potency [3] | Potency [4] | Potency [5] | Potency [6] | Potency [11] | Potency [9] | Potency [10]
active: Potency [8] 69.7 µM

C=C(CC)C(=O)c1ccc(OCC(=O)O)c(Cl)c1Cl
68.1 µM (active) and inactive: Potency [3]
inactive: Potency [2] | Potency [4] | Potency [6] | Potency [8] | Potency [9] | Potency [10]
active: Potency [1] 43 µM | Potency [5] 30.4 µM

CCCCCCCCCCOC(=O)c1ccccc1C(=O)OCCCCCCCC
inactive: Potency [1] | Potency [2] | Potency [3] | Potency [4] | Potency [5] | Potency [6] | Potency [8] | Potency [11] | Potency [9] | Potency [10]

C/C=C/C=C/COC(=O)C(C)C
inactive: Potency [2] | Potency [4] | Potency [9]
active: Potency [1] 68.6 µM | Potency [3] 54.5 µM | Potency [6] 43.3 µM | Potency [8] 79.6 µM | Potency [11] 35.6 µM | Potency [10] 28.3 µM

CC(N=C(NC#N)Nc1ccncc1)C(C)(C)C (centres undefined)
active: Potency [8] 1.55 µM | Potency [12] 13.8 µM
inactive: Potency [1] | Potency [2] | Potency [3] | Potency [4] | Potency [5] | max activation [13] -8.82% | Potency [9]

O=S(=O)(O)c1ccc(N=Nc2c(O)ccc3ccccc23)cc1
inactive: Potency [2] | Potency [4] | Potency [9]
active: Potency [1] 27.3 µM | Potency [3] 30.6 µM | Potency [5] 30.6 µM | Potency [7] 35.6 µM | Potency [8] 11.2 µM | Potency [12] 31.7 µM | Potency [11] 31.7 µM | Potency [10] 35.6 µM

CC[N+](CC)(CC)CCOC(=O)C(C1CCCC1)C1CCCC1
inactive: Potency [1] | Potency [2] | Potency [3] | Potency [4] | Potency [5] | Potency [6] | Potency [12]

CCn1c2ccccc2c2cc([N+](=O)[O-])ccc21
active: Potency [6] 19.3 µM | Potency [8] 7.96 µM | Potency [11] 1.12 µM
inactive: Potency [1] | Potency [2] | Potency [3] | Potency [4] | Potency [5] | Potency [12] | Potency [10]

C#Cc1ccc(-c2ccccc2F)cc1
inactive: Potency [1] | Potency [2] | Potency [3] | Potency [4] | Potency [5] | Potency [6] | Potency [9]
active: Potency [8] 7.76 µM | Potency [12] 15.5 µM

CNc1ccc([N+](=O)[O-])cc1
inactive: Potency [2] | Potency [4] | Potency [9] | Potency [10]
active: Potency [1] 43.4 µM | Potency [3] 48.7 µM | Potency [5] 30.7 µM | Potency [6] 54.6 µM | Potency [8] 35.7 µM | Potency [11] 35.7 µM
